Targets with the largest changes are over-represented here; the source holds about 21,000 in all.
Compound: CC1Cc2ccccc2N1C(=O)C1CCCN(C1)C(=O)CCl (mixture of isomers) [TRIM25 ligand 11 (diastereomer mixture)]
Experiment: probe-labelled cysteine peptide fold change vs DMSO (competition) (log2 fold change); higher = less target engagement (more negative = stronger competition)
Details: THP-1, incubation time: 4 h
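Also: competitive chemoproteomic profiling in live THP-1 cells with an iodoacetamide desthiobiotin (IA-DTB) probe, comparing probe-labelled peptide intensities in compound-treated cells against DMSO-treated controls.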

Row | Target | probe-labelled cysteine peptide fold change (10 µM) | probe-labelled cysteine peptide fold change (50 µM)
1 | MINK1_Q8N4C8_129_EDCIAYICR (UniProt Q8N4C8) | 0.00524 | 
2 | MIF4GD_A9UHW6_150_EEEVDCLVLQLHR (UniProt A9UHW6) | 0.222 | 
3 | MYCBP2_O75592_4406+4413_NEEHCLPCLHGCDK (UniProt O75592) | -0.0669 | 
4 | MIA3_Q5JRA6_1513_AGLEDECK (UniProt Q5JRA6) | 0.0174 | 
5 | MKI67_P46013_773_EQPQLTSTCHIAISNSENLLGK (UniProt P46013) | 0.234 | -0.0412
6 | MRPL38_Q96DV4_290_QDQPIDFSEDARPSPCYQLAQR (UniProt Q96DV4) | -0.028 | 
7 | MTHFS_P49914_180_EQICLQVPVNENDMK (UniProt P49914) | -0.00999 | 
8 | MIS18A_Q9NYP9_85_AQLEEEAAAAEERPLVFLCSGCR (UniProt Q9NYP9) | -0.0813 | 
9 | MTF2_Q9Y483_133_CGQGYHQLCHTPHIDSSVIDSDEK (UniProt Q9Y483) | 0.12 | 0.228
10 | MCM6_Q14566_351_NLYHNLCTSLFPTIHGNDEVK (UniProt Q14566) | 0.107 | 0.0102
11 | MDN1_Q9NU22_882_LFACMNPATDVGKR (UniProt Q9NU22) | -0.0968 | -0.078
12 | MTA2_O94776_209_ALDCSSSIR (UniProt O94776) | -0.025 | 
13 | LYST_Q99698_3649_LCYVQSLAGHK (UniProt Q99698) | 0.0365 | -0.124
14 | MELTF_P08582_603_SEDYELLCPNGAR (UniProt P08582) | 0.0149 | 0.0229
15 | METTL18_O95568_48_CSAEQFDLPQDHLWEHK (UniProt O95568) | -0.285 | 
16 | MYH9_P35579_896_LQLQEQLQAETELCAEAEELRAR (UniProt P35579) | -0.566 | -0.0747

Row | Target | probe-labelled cysteine peptide fold change (10 µM) | probe-labelled cysteine peptide fold change (50 µM)
17 | MIF_P14174_81_LLCGLLAER (UniProt P14174) | -0.156 | -0.117
18 | NACC1_Q96RE7_178_VKTEQQESDSVQCMPVAK (UniProt Q96RE7) | -0.28 | -0.426
19 | MOV10_Q9HCE1_650_LVSAQFPIDHFTHIFIDEAGHCMEPESLVAIAGLMEVK (UniProt Q9HCE1) | 0.00257 | 
20 | MAN2C1_Q9NTJ4_29_FVSPLYFTDCNLR (UniProt Q9NTJ4) | 0.111 | 
21 | NCAPD3_P42695_361_ILLQHICAK (UniProt P42695) | -0.145 | 0.173
22 | MDN1_Q9NU22_1394_ALEFGEPVLLVGDTGCGK (UniProt Q9NU22) | -0.0161 | 0.145
23 | MTA3_Q9BTC8_109_CSVALLNETESVLSYLDK (UniProt Q9BTC8) | 0.851 | 
24 | MBTPS2_O43462_386_SSSSSFCIIPSLETHTR (UniProt O43462) | -0.0619 | 
25 | MED1_Q15648_302_WTPSFSSITSANSVDLPACFFLK (UniProt Q15648) | -0.00458 | 0.123
26 | MAP10_Q9P2G4_605_TVDCSK (UniProt Q9P2G4) | -0.174 | -0.0642
27 | MRE11_P49959_249_HGSTNFIPEQFLDDFIDLVIWGHEHECK (UniProt P49959) | -0.0677 | -0.0212
28 | LYPLA2_O95372_213_TYPGVMHSSCPQEMAAVK (UniProt O95372) | 0.0451 | 
29 | MAP1S_Q66K74_841_HDPLPDPLKVPPPLPDPSSICMVDPEMLPPK (UniProt Q66K74) | -0.202 | 
30 | NCAPD3_P42695_143_CIQTLK (UniProt P42695) | 0.0922 | 0.12
31 | MCM2_P49736_624_CTVIAAANPIGGR (UniProt P49736) | 0.0682 | 0.0292
